Cav32 inh: Cav3.2 calcium influx blockers – cell-based, Fluo-4 calcium fluorescence, FDSS, MLSMR library, primary screen; Voltage-dependent T-type calcium channel subunit alpha-1H (Homo sapiens), O95180; Cav3.2-expressing cells; hits give low values; B-score at 10 µM; actives 4% (n = 100,000); AID 449739, 2010;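 active = single-dose well whose peak fluorescence ratio is a statistical outlier from its plate by either plate-standardised score or position-corrected B-score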
CYP2C9 act: human CYP2C9 activators, primary screen, biochemical, luminescence; Cytochrome P450 2C9 (Homo sapiens), P11712; recombinant CYP2C9, luciferin-H conversion; hits give high values; factor 1 = untreated enzyme, 0 = blocked; activation factor at 5 µM; actives 1.4% (n = 96,000); AID 1024, 2008;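 active = activation factor of 2 or more for CYP2C9 at a 5 µM dose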;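 also: 0 = sulfaphenazole-blocked wells and 1 = vehicle-only wells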
CYP2C19 inh: blockers of cytochrome P450 2C19 activity – biochemical, luminescence, ADME assay, primary screen; P33261; CYP2C19 Supersomes, luciferin-H EGE luminescence, 30 min; inhibition, % at 5 µM; actives 21% (n = 96,000);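 active = CYP2C19 inhibition above a set limit at 5 µM in the primary screen, cut at about 50% in these data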;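 also: plate controls were negative control wells for no effect and 2.5 mM tranylcypromine positive control for full effect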
PTK2B oligo ant: antagonists of Pyk2 self-association, primary screen, Q293 cells, FERM NanoBiT luminescence, HTS; Protein-tyrosine kinase 2-beta (Homo sapiens), Q14289; hits give low values; z-score (the deposit names both 25 µM and 10 µM); actives 0.83% (n = 99,000); AID 1347419, 2020;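 active = Z-score of -3 or lower, scaled per plate to the spread of control and sample wells; inactive = z-score above -3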;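 also: negative z-score means lost luminescence so less FERM oligomerization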
Target sequence (Q14289 whole entry, looked up): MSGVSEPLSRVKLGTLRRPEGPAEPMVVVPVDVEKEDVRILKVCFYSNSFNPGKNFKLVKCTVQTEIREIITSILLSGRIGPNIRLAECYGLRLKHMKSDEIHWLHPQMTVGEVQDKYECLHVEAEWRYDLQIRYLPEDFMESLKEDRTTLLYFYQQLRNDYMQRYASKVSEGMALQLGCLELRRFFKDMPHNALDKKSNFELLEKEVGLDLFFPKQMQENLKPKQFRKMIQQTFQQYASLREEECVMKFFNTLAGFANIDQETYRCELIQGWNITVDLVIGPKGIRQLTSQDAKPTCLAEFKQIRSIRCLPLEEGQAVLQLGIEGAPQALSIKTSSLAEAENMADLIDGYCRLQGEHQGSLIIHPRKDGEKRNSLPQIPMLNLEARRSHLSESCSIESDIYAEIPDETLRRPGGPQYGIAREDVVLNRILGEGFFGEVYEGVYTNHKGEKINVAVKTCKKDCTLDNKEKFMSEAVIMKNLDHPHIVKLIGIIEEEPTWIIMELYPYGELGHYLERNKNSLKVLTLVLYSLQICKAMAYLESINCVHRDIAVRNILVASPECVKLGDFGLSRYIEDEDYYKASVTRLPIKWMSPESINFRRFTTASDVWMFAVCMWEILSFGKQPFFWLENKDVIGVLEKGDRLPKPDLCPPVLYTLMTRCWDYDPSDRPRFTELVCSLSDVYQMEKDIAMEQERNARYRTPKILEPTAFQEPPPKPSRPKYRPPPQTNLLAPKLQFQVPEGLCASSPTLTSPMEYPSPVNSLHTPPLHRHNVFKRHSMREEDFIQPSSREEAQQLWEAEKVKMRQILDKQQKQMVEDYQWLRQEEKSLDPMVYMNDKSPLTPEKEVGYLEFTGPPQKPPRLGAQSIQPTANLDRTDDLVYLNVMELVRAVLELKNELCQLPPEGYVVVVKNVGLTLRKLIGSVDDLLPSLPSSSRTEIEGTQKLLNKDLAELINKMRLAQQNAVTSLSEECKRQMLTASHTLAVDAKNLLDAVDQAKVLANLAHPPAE
CYP2C19 activ: human CYP2C19 activators, primary screen, biochemical, luminescence; Cytochrome P450 2C19 (Homo sapiens), P33261; recombinant CYP2C19, luciferin-H EGE luminescence; hits give high values; 0 = fully inhibited enzyme, 1 = untreated enzyme; activation factor at 5 µM; 96,000 tested, under 10 active;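 active = activation factor of at least 2 at 5 µM in the primary screen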;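 also: 0 = wells with 2.5 mM tranylcypromine and 1 = vehicle-only wells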
CYP2C9 inhib: blockers of cytochrome P450 2C9 activity – biochemical, luminescence, ADME assay, primary screen. inhibition, % at 5 µM. AID 777, 2007. CYP2C9 Supersomes, luciferin-H conversion. actives 20% (n = 96,000);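 active = blocking of liver enzyme CYP2C9 beyond about 50% at 5 µM, limit read from the data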
* marks the source's active call; other numbers are inactive results; . = no result shown. Compounds with a hit are over-represented: about 27% of the library has one in this group of screens.

SMILES	Cav32 inh	CYP2C9 act	CYP2C19 inh	PTK2B oligo ant	CYP2C19 activ	CYP2C9 inhib
O=C1Nc2ccc(Br)cc2C1=Nc1ccc(-c2nnc3n2CCCCC3)cc1	.	1.4	-30	.	1.3	-39
CC(C)Cc1nc2oc3c(N4CCN(CCO)CC4)ncnc3c2c2c1CCCC2	0.31	0.3	60*	-1.6	0.4	67*
N#C/C(=C\c1cn[nH]c1-c1ccc(Cl)cc1)C(=O)NCc1ccccc1	.	0.1	88*	-0.38	0.1	88*
Cc1ccc(-c2nc3ncccn3c2Nc2ccc3c(c2)OCCO3)o1	1.2	0.5	43	1	0.6	53*
CCOC(=O)c1nc[nH]c1C	-0.25	1	0	0.88	1	-2
CCn1c(SCC(=O)Nc2cc(NC(C)=O)ccc2OC)nnc1-c1ccccn1	0.32	.	.	0	.	.
O=C(CCn1c(=O)sc2ccccc21)NCc1ccccc1	1.2	1.9	80*	.	0.2	-90
Cc1ccc(CCNC(=O)C2CC(c3ccccc3C(F)(F)F)=NO2)cc1 (stereo unspecified)	-1.7	.	.	.	.	.
Cc1c(Cl)cccc1NC(=O)c1cc(-c2ccccc2O)n[nH]1	.	2.7*	17	-0.83	0.8	-168
Cc1nc2ncnn2c(Nc2ccc3c(c2)OCO3)c1Cc1ccccc1	-0.74	0.7	72*	-1.2	0.3	29
O=C(c1ccc(S(=O)(=O)N2CCOCC2)cc1)N1CCc2ccccc2C1	0.62	1	1	0.71	1	-1
Cc1ccc2c(c1)-c1c(cnn1CC(=O)N(CCC#N)c1ccccc1)CO2	0.12	0.7	23	.	0.8	31
c1cnc2ccc(C(c3nnnn3C3CCCC3)N3CCN(c4nc5ccccc5s4)CC3)cc2c1 (stereo unspecified)	-3.9*	0.1	70*	-1.7	0.3	88*
COc1ccc(Nc2nnc(-c3ccc(N4CCOCC4)c([N+](=O)[O-])c3)c3ccccc23)cc1	-0.024	0.5	17	-0.16	0.8	53*
CCOC(=O)CC(=O)Nc1nc2ccccc2s1	-0.17	0.8	28	0.29	0.7	18
Cc1ccc2nc(/C(C#N)=C\c3ccc([N+](=O)[O-])o3)[nH]c2c1	-1.1	0.9	10	-2.5	0.9	7
CC(=O)NN1C(=O)c2ccc(Oc3cccc([N+](=O)[O-])c3)cc2C1=O	0.13	0.9	6	0.11	0.9	12
Cc1cc(C(=O)c2cnc(/N=C/N(C)C)s2)cc(C)c1O	0.87	2*	41	-1.3	0.6	-103
CCNC(=O)c1sc(=S)n(CC)c1N	0.16	1.1	-15	-0.21	1.1	-8
CCOc1cc(S(=O)(=O)NCc2ccc(OC)cc2)c(OCC)cc1-n1cnnn1	-0.088	0.1	31	1.3	0.7	85*
COc1ccc2nc(N3C(=O)CC(Cc4cc(C)cc(C)c4)C3=O)sc2c1 (stereo unspecified)	.	0.7	33	0.65	0.7	30
CCOC(=O)CC1C(=O)NCCN1C(=O)Nc1ccccc1 (stereo unspecified)	-0.1	0.9	26	0.53	0.7	6
CC(=O)Nc1ccc(S(=O)(=O)N2CCN(C(=O)Cc3ccccc3)CC2)cc1	0.41	.	.	0.44	.	.
O=C(c1ccccc1)c1cc2ccc(O)cc2oc1=O	0.54	0.2	93*	-0.28	0.1	80*
Cn1c(=O)c2c(-c3ccccc3)n(N3CCOCC3)cc2n(C)c1=O	1.6	0.4	-3	0.05	1	55*
SMILES	Cav32 inh	CYP2C9 act	CYP2C19 inh	PTK2B oligo ant	CYP2C19 activ	CYP2C9 inhib
Cc1ccc(-c2nn(-c3ccccc3)cc2C2SCC(=O)N2Cc2ccccc2)o1 (stereo unspecified)	-2.4	0.5	8	.	0.9	45
CCOc1ccc(CCNC(=O)C(C)n2nc(C)n3c(cc4occc43)c2=O)cc1OCC (stereo unspecified)	-0.46	0.4	27	0.53	0.7	62*
COc1ccc(OC)c(S(=O)(=O)N(C)CC(=O)Nc2ccccc2OC)c1	1.2	0.7	77*	-0.43	0.2	26
O=C1CC(N(O)C2CC(=O)N(Cc3ccccc3)C2=O)C(=O)N1Cc1ccccc1 (stereo unspecified)	-4.1	0.9	17	-0.89	0.8	11
CCNC(=O)NC(=O)CSc1cccc(C(F)(F)F)c1	-1.3	0.8	77*	-0.59	0.2	16
O=C(CSc1nnnn1-c1ccccc1)Nc1nc(-c2ccccc2)ns1	.	0.7	9	1.3	0.9	31
CCN=C(NCC)SC1CC(=O)N(c2cccc(OCC)c2)C1=O (stereo unspecified)	-0.86	2.1*	76*	-0.6	0.2	-107
Cc1cc(C)c2nc(Cl)c(CN(Cc3ccco3)C(=O)Nc3ccccc3C)cc2c1	-3.8	0.2	14	-0.87	0.9	75*
O=C(Cn1cnc2ccccc21)N/N=C/c1ccccn1	.	0.7	3	0.78	1	29
CN(CCCNC(=O)C1CCN(S(=O)(=O)N2CCC3(CC2)OCCO3)CC1)Cc1ccccc1	0.33	0.9	8	1.7	0.9	8
CCOc1cc(S(=O)(=O)N2CCOCC2)ccc1F	-1.3	1.4	57*	0.39	0.4	-41
O=C(NCC1CCCO1)C1CCC(=O)N1Cc1ccccc1Cl (stereo unspecified)	0.41	1.1	-5	-0.07	1.1	-6
CCn1c(SCC(=O)NC(C)C)nnc1-c1cccs1	-1.7	1	12	-0.64	0.9	-2
COc1ccc(CCNC(=O)Cn2nnc(-c3cccs3)n2)cc1OC	0.59	0.4	20	0.77	0.8	56*
O=C(c1ccc2snnc2c1)N1CCOCC1	-0.54	1.1	30	0.17	0.7	-6
O=C(NCCc1nc2ccccc2[nH]1)c1ccc(F)cc1	-0.49	0.5	88*	1	0.1	51*
CN(CC(=O)NCc1ccncc1)S(=O)(=O)c1ccccc1	1.3	0.2	94*	0.44	0.1	83*
Cc1occc1-c1nnc(SCC(=O)c2ccc(F)cc2)o1	-2.7	0.7	84*	0.86	0.2	32
COc1ccc(N(Cc2ccccc2)C(=O)c2ccccc2[N+](=O)[O-])cc1	-3.9	0.8	61*	-0.51	0.4	19
CCC(C)NC(=O)Cn1nc([N+](=O)[O-])c(Cl)c1C (stereo unspecified)	0.07	1.1	26	0.27	0.7	-14
COc1ccc(C(=O)NC(=S)N(Cc2ccccc2)Cc2ccccc2)cc1	-2.7	0.5	22	-1.4	0.8	46
Cc1ccc(C)c(OCc2nc(-c3cccnc3)no2)c1	-2.4	0.7	90*	0.46	0.1	31
